These results are taken from PubChem BioAssay (NCATS).

Assay [1] in a line: qHTS of pediatric cancer cell lines to identify multiple opportunities for drug repurposing: Primary screen for TC32 cells (AID 1347089). Note: nearly all actives have a fitted effect of over 60% in size. Note: potency is the fitted concentration of half-maximal effect. In outline: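 qHTS, TC32, 48 h drug treatment, CellTiter-Glo luminescence as a proxy for metabolically active cells; primary top concentration 46 µM (MIPE 11-pt, NPC 8-pt); confirmatory 11-pt.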
For orientation: In qHTS, concentration-response curves come from the screen itself.

A short description of assay [2]: qHTS of pediatric cancer cell lines to identify multiple opportunities for drug repurposing: Primary screen for DAOY cells (AID 1347090). Note: nearly all actives have a fitted effect of over 55% in size. Note: potency is the fitted concentration of half-maximal effect. Put shortly:
(§1)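 Eight- or eleven-point concentration series, 48 h treatment at 37 degrees C in growth media; readout CellTiter-Glo luminescence. Potency and efficacy were taken from the concentration-response curves.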

Assay [3] in a line: qHTS of pediatric cancer cell lines to identify multiple opportunities for drug repurposing: Primary screen for A673 cells (AID 1347092). Note: nearly all actives have a fitted effect of over 45% in size. Note: potency is the fitted concentration of half-maximal effect. In outline: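 Luminescence from CellTiter-Glo, taken after 15 min at room temperature, served as the proxy for metabolically active cells following 48 h treatment. Both potency and efficacy were taken from curves fitted to the titration data.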

The nature of assay [4]: qHTS of pediatric cancer cell lines to identify multiple opportunities for drug repurposing: Primary screen for SK-N-MC cells (AID 1347093). Note: potency is the fitted concentration of half-maximal effect. In outline: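 Metabolically active cells were quantified by ATP-dependent luminescence (CellTiter-Glo, 15 min at room temperature) following 48 h treatment. Cells had been plated at 500-1,000 per well and settled for 5 h beforehand.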

Assay [5] can be described thus: qHTS of pediatric cancer cell lines to identify multiple opportunities for drug repurposing: Primary screen for BT-37 cells (AID 1347094). Note: potency is the fitted concentration of half-maximal effect. In outline: (§2)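 Phenotypic viability qHTS, 48 h compound exposure, CellTiter-Glo luminescence read-out; multi-concentration dosing so that potency and efficacy derive directly from the primary screen's curves.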
Assay [6] in a line: qHTS of pediatric cancer cell lines to identify multiple opportunities for drug repurposing: Primary screen for NB-EBc1 cells (AID 1347095). Note: potency is the fitted concentration of half-maximal effect. Put shortly:
as §2

Assay [7] in a line: qHTS of pediatric cancer cell lines to identify multiple opportunities for drug repurposing: Primary screen for U-2 OS cells (AID 1347096). Note: nearly all actives have a fitted effect of over 50% in size. In outline:
(§3)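 Cells (500-1,000/well) in growth media were settled 5 h at 37 degrees C, then given compounds for 48 h. Viability was read as CellTiter-Glo luminescence. Primary runs used MIPE at 11 points (0.78 nM-46 µM) and NPC at 8 points (0.59 nM-46 µM); follow-ups used 11 points.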

Assay [8] can be described thus: qHTS of pediatric cancer cell lines to identify multiple opportunities for drug repurposing: Primary screen for Saos-2 cells (AID 1347097). Note: nearly all actives have a fitted effect of over 40% in size. Note: potency is the fitted concentration of half-maximal effect. Put shortly:
as §2

Assay [9] in a line: qHTS of pediatric cancer cell lines to identify multiple opportunities for drug repurposing: Primary screen for SK-N-SH cells (AID 1347098). Note: nearly all actives have a fitted effect of over 65% in size. Note: potency is the fitted concentration of half-maximal effect. Put shortly: (§4)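 Cells (500-1,000/well) rested 5 h, then received compounds for 48 h; metabolically active cells were measured by CellTiter-Glo luminescence. Final concentrations spanned up to 46 µM (MIPE, 11-point) or 0.59 nM-46 µM (NPC, 8-point) in primary screens, 11-point in follow-ups.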

Assay [10] can be described thus: qHTS of pediatric cancer cell lines to identify multiple opportunities for drug repurposing: Primary screen for LAN-5 cells (AID 1347100). Note: potency is the fitted concentration of half-maximal effect. In outline:
as §3

Assay [11] is described as follows: qHTS of pediatric cancer cell lines to identify multiple opportunities for drug repurposing: Primary screen for BT-12 cells (AID 1347101). Note: nearly all actives have a fitted effect of over 25% in size. Note: potency is the fitted concentration of half-maximal effect. Put shortly:
as §4

Assay [12] is described as follows: qHTS of pediatric cancer cell lines to identify multiple opportunities for drug repurposing: Primary screen for Rh18 cells (AID 1347102). Note: nearly all actives have a fitted effect of over 65% in size. Note: potency is the fitted concentration of half-maximal effect. In outline: as §3
Assay [13] is described as follows: qHTS of pediatric cancer cell lines to identify multiple opportunities for drug repurposing: Primary screen for RD cells (AID 1347104). Note: nearly all actives have a fitted effect of over 55% in size. Note: potency is the fitted concentration of half-maximal effect. Put shortly:
as §2

A short description of assay [14]: qHTS of pediatric cancer cell lines to identify multiple opportunities for drug repurposing: Primary screen for MG 63 (6-TG R) cells (AID 1347105). Note: nearly all actives have a fitted effect of over 50% in size. Note: potency is the fitted concentration of half-maximal effect. Put shortly:
as §2

Assay [15] in a line: qHTS of pediatric cancer cell lines to identify multiple opportunities for drug repurposing: Primary screen for NB1643 cells (AID 1347099). Note: nearly all actives have a fitted effect of over 50% in size. Note: potency is the fitted concentration of half-maximal effect. In outline:
as §2

Assay [16] in a line: qHTS of pediatric cancer cell lines to identify multiple opportunities for drug repurposing: Primary screen for OHS-50 cells (AID 1347103). Note: nearly all actives have a fitted effect of over 40% in size. Note: potency is the fitted concentration of half-maximal effect. In outline: as §4
A short description of assay [17]: qHTS of pediatric cancer cell lines to identify multiple opportunities for drug repurposing: Primary screen for SJ-GBM2 cells (AID 1347091). In outline:
as §1

Several values for one entry are separate records, joined by “and”; a condition that tells them apart may be missing. Identical values can stand only once. Results filed as inconclusive are left out. Activity calls are given as the source filed them. Calls come from the whole dose curve; as a rule, active = well fitted curve in the direction sought with a large enough effect; inconclusive = small, poorly fitted or top-dose-only effect, or another doubt; inactive = no such curve, though single readings can be large; an effect the other way counts as inactive or inconclusive.

Regarding `CCOc1cc(CC(=O)N[C@@H](CC(C)C)c2ccccc2N2CCCCC2)ccc1C(=O)O`, the Potency result in assay [1], in [2], in [3], in assay [5], in [6] and in assay [7] was “inactive” in each case. In addition, the Potency result in assay [8], in assay [9], in [10], in [11], in assay [12] and in [13] was “inactive” each time. In addition, the Potency result in assay [14] is “inactive”. Besides, the Potency in assay [4] was 4.69 µM (active).
On to `CCCCCCCCCCCCCCCCCCCCCCO`, for which the Potency entry in [1], in assay [2], in assay [3], in assay [4], in assay [5] and in assay [6] was “inactive” throughout. Moreover, the Potency result in [8], in [15], in [10], in assay [11], in [12] and in [16] was “inactive” throughout. In addition, the Potency entry in assay [13] and in assay [14] was “inactive” throughout.
Take `CCc1nc(N)nc(N)c1-c1ccc(Cl)cc1`: the Potency in assay [1] was 3.74 µM (active) and 11.7 µM (active); in [2], 5.31 µM (active) and 18.7 µM (active); in assay [3], 10.6 µM (active) and 14.8 µM (active); in assay [4] it was 668 nM (active) and 1.18 µM (active); in assay [5], 6.92 µM (active); in assay [6] it was 2.66 µM (active) and 5.26 µM (active). The Potency in [11] was 8.71 µM (active) and 10.9 µM (active); in assay [13] it was 10.6 µM (active) and 18.7 µM (active). Moreover, the Potency entry in [8], in assay [9], in assay [15] and in assay [12] was “inactive” throughout.
For the molecule `Cc1cc(C2CCCCC2)n(O)c(=O)c1`, the Potency in [1] is 7.45 µM (active); in assay [2] it was 10.6 µM (active); in assay [4] it was 750 nM (active) and 1.18 µM (active); in [5] it was 3.09 µM (active); in [6], 7.43 µM (active); in assay [8] it was 21.1 µM (active). Moreover, the Potency in assay [9] was 1.09 µM (active); in assay [15], 11.9 µM (active) and 20.9 µM (active); in assay [10] it was 7.43 µM (active); in assay [11], 6.92 µM (active) and 17.2 µM (active); in assay [16], 3.09 µM (active) and 4.32 µM (active); in assay [13], 7.5 µM (active) and 18.7 µM (active). For the same molecule, in [14], the Potency was 13.3 µM (active) and 23.5 µM (active). Besides, in [7], the Potency result is “inactive”.
Take `CCCCN(CCCC)CCC(O)c1cc2c(Cl)cc(Cl)cc2c2cc(C(F)(F)F)ccc12` (centres undefined): the Potency entry in assay [1], in assay [2], in assay [3], in [15], in assay [11] and in assay [12] was “inactive” in each case. The Potency entry in assay [13] and in assay [14] was “inactive” each time. Also, the Potency in assay [4] is 11.9 µM (active) and 33.2 µM (active); in assay [16], 30.6 µM (active).
Take `O=C(O)c1cc(=O)c2c(OCC(O)COc3cccc4oc(C(=O)O)cc(=O)c34)cccc2o1`: the Potency entry in assay [1], in [2], in assay [3], in [4], in assay [5] and in assay [6] was “inactive” each time. Moreover, the Potency result in [8], in assay [15], in assay [10], in assay [11], in assay [12] and in [16] was “inactive” in each case. For the same molecule, the Potency result in [13] and in [14] was “inactive” in each case.
As for `COC(=O)C1=C(C)NC(C)=C(C(=O)OC(C)C)C1c1cccc2nonc12` (centres undefined), the Potency result in [1], in [17], in [5], in assay [7], in assay [8] and in [10] was “inactive” in each case. Moreover, the Potency entry in assay [11], in [12], in assay [16] and in assay [13] was “inactive” each time. For the same molecule, the Potency in [4] was 2.64 µM (active).
In the case of `COc1cc(OC)c(C(=O)CCCN2CCCC2)c(OC)c1`, the Potency entry in [1], in assay [2], in [3], in assay [4], in assay [5] and in assay [8] was “inactive” throughout. For the same molecule, the Potency result in assay [9], in assay [15], in assay [10], in assay [11], in [12] and in assay [16] was “inactive” throughout. In addition, the Potency entry in assay [13] and in assay [14] was “inactive” throughout.
Turning to `O=C(NCC1CCCCN1)c1cc(OCC(F)(F)F)ccc1OCC(F)(F)F` (centres undefined), the Potency entry in [1], in assay [7], in assay [12] and in assay [13] was “inactive” throughout.
`CCCCCCCCOc1ccccc1C(=O)Nc1ccc(C(=O)OCC[N+](C)(CC)CC)cc1`: the Potency entry in assay [1], in [6] and in [10] was “inactive” in each case. Moreover, the values for the Potency in [8] and in assay [11] were 29.6 µM (active) and 17.4 µM (active), respectively.
As to `CC1=C(C(=O)O)N2C(=O)[C@@H](NC(=O)[C@H](N)C3=CCC=CC3)[C@H]2SC1`, the Potency result in assay [1], in assay [2], in assay [4], in assay [5], in assay [7] and in assay [8] was “inactive” in each case. For the same molecule, the Potency entry in [9], in assay [15], in [10], in [11], in assay [12] and in assay [16] was “inactive” throughout. Further, the Potency entry in [13] and in assay [14] was “inactive” in each case.
As to `O=C(CS(=O)Cc1ccco1)NCC=CCOc1cc(CN2CCCCC2)ccn1` (centres undefined), the Potency entry in assay [1], in assay [2], in assay [3], in assay [5], in [6] and in assay [7] was “inactive” each time. In addition, the Potency entry in [8], in assay [10], in assay [11], in assay [12] and in assay [13] was “inactive” in each case.
With `CC(=O)NC[C@H]1CN(c2ccc(N3CCOCC3)c(F)c2)C(=O)O1`, the Potency entry in assay [1], in assay [2], in [3], in assay [4], in [5] and in assay [6] was “inactive” throughout. In addition, the Potency entry in assay [8], in [15], in [10], in assay [11], in assay [12] and in assay [16] was “inactive” in each case. Besides, the Potency result in assay [13] and in assay [14] was “inactive” each time.
`Clc1ccc(C(Cn2ccnc2)OCc2ccsc2Cl)c(Cl)c1` (centres undefined): the Potency result in [1], in assay [2], in assay [7] and in assay [14] was “inactive” each time. The Potency in assay [3] was 23.5 µM (active); in assay [4], 2.66 µM (active); in [5], 0.001 µM (active); in [15], 11.9 µM (active); in assay [12], 37.6 µM (active); in assay [16], 24.3 µM (active).
Turning to `Cc1cc2cc3c(C)cc(=O)oc3c(C)c2o1`, the Potency entry in [1], in [5], in assay [6], in assay [7], in assay [8] and in assay [10] was “inactive” each time. Also, the Potency result in assay [11], in [12] and in assay [16] was “inactive” in each case.
Regarding `O=C1CCc2ccc(OCCCCN3CCN(c4cccc(Cl)c4Cl)CC3)cc2N1`, the Potency entry in assay [1], in assay [2], in assay [3], in assay [4], in [5] and in assay [6] was “inactive” each time. Further, the Potency entry in assay [7], in assay [15], in assay [12], in assay [13] and in assay [14] was “inactive” in each case. The Potency in assay [16] is 6.92 µM (active) and 24.3 µM (active).
With `COCCCOc1ccnc(CS(=O)c2nc3ccccc3[nH]2)c1C` (centres undefined), the Potency entry in assay [1], in assay [2], in assay [4], in [5], in [8] and in assay [15] was “inactive” throughout. For the same molecule, the Potency result in assay [10], in assay [11], in [12], in [16], in [13] and in assay [14] was “inactive” in each case.
